For 40 compounds, growth inhibition results are on record in PubChem BioAssay (NCI).

Each structure is given as a SMILES string. The panel holds about 79,000 compounds, 15% with a hit somewhere; the sample as a whole holds those more often. A number with no mark means an inactive call. No stated cut-off is given here; in the data, active means growth inhibition above about 70%; inactive means the rest.

One test in a line: NCI Yeast Anticancer Drug Screen. Data for the cln2 rad14 strain (AID 165).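 Further: 0% = growth equal to vehicle treated cultures.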 The note with it: S. cerevisiae cln2 rad14 strain, at 50.0 µM, hits give high values. The method, boiled down: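 The screen exposed genetically defined yeast (cln2 rad14) to test compounds and scored growth inhibition relative to vehicle-treated controls.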
With `CC(=O)C(C)(O)C(OP(=O)(O)O)c1ccccc1` (stereo not given), the growth inhibition is -37.4%.
Still for that read-out and setting: the same measure for `CSc1nc(N)n2nc(C3CC3)cc2n1`: 21.4%.
Take `CN(C)c1nc(Cl)nc2nc(Cl)[nH]c12`: the growth inhibition was 0.8%.
Still for that read-out and setting: the same measure for `CCN1CCCC(N)C1` (stereo not given): 11.8%.
On to `COC(=O)C1CCC(=O)CC1`, for which the growth inhibition is -19.9%.
Still for that read-out and setting: the same measure for `CC/C=C\C/C=C\C/C=C\CCCCCCCC(=O)OC(COC(=O)CCCCCCCCCCCCCCCCC)COC1OC(CO)C(O)C(O)C1O` (stereo not given): -3.4%; for `Cc1ccccc1OS(=O)(=O)c1ccc(Br)cc1`: -107%; for `CN1CCC(C(O)c2ccccc2)CC1` (stereo not given): -24.4%.
`CC1CCC(C(C)C)N(C)CC1` (stereo not given): the growth inhibition was 3.75%.
Same read-out and setting: the same measure for `c1cc2c(cc1CC1CO1)OCO2` (stereo not given): -18.4%; for `CCOC(=O)c1cnc(N)nc1N`: -88.3%.
The same measure, in the same setting: the same measure for `[Fe+2].[Fe+2].c1ccc2c(c1)-c1nc-2nc2[n-]c(nc3nc(nc4[n-]c(n1)c1ccccc41)-c1ccccc1-3)c1cc3c4nc5nc(nc6[n-]c(nc7nc(nc([n-]4)c3cc21)-c1ccccc1-7)c1ccccc61)-c1ccccc1-5`: -23%.
The same measure, in the same setting: the same measure for `Cc1ccc(S(=O)(=O)N2CCOCC2)cc1`: 15.5%.
For `NS(=O)(=O)c1cc2c(cc1Cl)NC(C(=O)NNC(=O)c1ccncc1)=NS2(=O)=O`, the growth inhibition was 1.3%.
Same read-out and setting: the same measure for `C=C(C)C1CC=C(C)/C(=N\O)C1` (stereo not given): 3.05%; for `CCOc1cccc2c1N[S@@](=O)S2`: 16.2%; for `CC(C)(C)SC(=S)SCC(=O)c1cc2ccccc2o1`: 30.1%.
Still for that read-out and setting: the same measure for `COC1(c2ccccc2)OC(=O)C(C)(C)c2ccccc21` (stereo not given): 22.1%; for `O/N=C/c1cc2c(cc1Br)OCO2`: -9.75%.
The same measure, in the same setting: the same measure for `COc1cc2ccncc2cc1O`: -4.25%; for `Cc1cc(=O)[nH]c2cc(O)c(C(=O)O)cc12`: -54.5%; for `N#Cc1cn(C2OC(CO)C3OC32)c2ncnc(NC(=O)c3ccccc3)c12` (stereo not given): 10.3%.
As for `CCc1ccc(C(C)=O)cc1`, the growth inhibition was 3.5%.
Same read-out and setting: the same measure for `Nc1c(Br)cc(Br)cc1-c1cc(Br)cc(Br)c1N`: 5.3%.
The same measure, in the same setting: the same measure for `Oc1ccc(-c2c3ccccc3c(-c3ccc(OCCBr)cc3)c3ccccc23)cc1`: 4.65%.
On the same count and under the same terms, the same measure for `OCC1CCN(CCOCc2ccccc2)C1` (stereo not given): -32.5%; for `CNC(=S)SSSC(=S)NC`: 2.55%.
For the compound `O=C1c2ccccc2C(=O)N1CNc1cccc(Cl)c1`, the growth inhibition was 10.1%.
The same measure, in the same setting: the same measure for `CCCCCCCCS(=O)(=O)NC`: -10%; for `COC(=O)CCSC(=S)NCc1ccccc1`: -222%; for `O=C(NC1CCC(CC2CCC(NC(=O)C34CC5CC(CC(C5)C3)C4)CC2)CC1)C12CC3CC(CC(C3)C1)C2` (stereo not given): -6.25%.
On the same count and under the same terms, the same measure for `CCOC(=N)CC(=O)NC(C)c1ccccc1` (stereo not given): 14.3%; for `Nc1nc(C2CCCCC2)cc(=O)[nH]1`: -25.1%; for `O=C1CNC(=O)N1Nc1ccccc1`: -26.6%.
Turning to `Cc1cc(C)c(F)c(C)c1N`, the growth inhibition was -19.4%.
On the same count and under the same terms, the same measure for `COC1OC(COC(=O)c2ccccc2)C(SC(=O)c2ccccc2)C1OC(=O)c1ccccc1` (stereo not given): -2%.
Still for that read-out and setting: the same measure for `CC1(C)CC(=O)C2=C(C1)NC(SSC1=C(C#N)C(c3ccc(F)cc3)C3=C(CC(C)(C)CC3=O)N1)=C(C#N)C2c1ccc(F)cc1` (stereo not given): 55.5%; for `Oc1cccc(C=NCCN=Cc2cccc(O)c2O)c1O.[Fe]`: -39.7%; for `CC(=O)OCC1OC(Nc2[nH]c(=O)n(C)c(=O)c2C(=O)CCl)C(OC(C)=O)C(OC(C)=O)C1OC(C)=O` (stereo not given): -2.55%.
The same measure, in the same setting: the same measure for `Nc1cc(=O)n(C2CC(O)C(CO)O2)cn1` (stereo not given): 1.95%.

Another test can be described thus: NCI Yeast Anticancer Drug Screen. Data for the bub3 strain (AID 167). The conditions noted are these: S. cerevisiae bub3 mutant strain, at 50.0 µM, hits give high values. The method, boiled down:
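Whole-cell yeast assay. The mutant strain was incubated with compounds, and growth inhibition was determined by comparison with vehicle-treated cells.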
On to `CC(=O)C(C)(O)C(OP(=O)(O)O)c1ccccc1` (stereo not given), for which the growth inhibition was -11.1%.
Regarding `CSc1nc(N)n2nc(C3CC3)cc2n1`, the growth inhibition was 15.9%.
Same read-out and setting: the same measure for `CN(C)c1nc(Cl)nc2nc(Cl)[nH]c12`: -3.2%; for `CCN1CCCC(N)C1` (stereo not given): -41.8%.
As to `COC(=O)C1CCC(=O)CC1`, the growth inhibition was 2.4%.
On the same count and under the same terms, the same measure for `CC/C=C\C/C=C\C/C=C\CCCCCCCC(=O)OC(COC(=O)CCCCCCCCCCCCCCCCC)COC1OC(CO)C(O)C(O)C1O` (stereo not given): 32.2%.
On the same count and under the same terms, the same measure for `Cc1ccccc1OS(=O)(=O)c1ccc(Br)cc1`: 24.8%.
Still for that read-out and setting: the same measure for `CN1CCC(C(O)c2ccccc2)CC1` (stereo not given): 3.95%; for `CC1CCC(C(C)C)N(C)CC1` (stereo not given): -8.15%; for `c1cc2c(cc1CC1CO1)OCO2` (stereo not given): -22.5%.
As for `CCOC(=O)c1cnc(N)nc1N`, the growth inhibition is -8.3%.
On the same count and under the same terms, the same measure for `[Fe+2].[Fe+2].c1ccc2c(c1)-c1nc-2nc2[n-]c(nc3nc(nc4[n-]c(n1)c1ccccc41)-c1ccccc1-3)c1cc3c4nc5nc(nc6[n-]c(nc7nc(nc([n-]4)c3cc21)-c1ccccc1-7)c1ccccc61)-c1ccccc1-5`: 6.75%.
In the case of `Cc1ccc(S(=O)(=O)N2CCOCC2)cc1`, the growth inhibition is -0.7%.
The same measure, in the same setting: the same measure for `NS(=O)(=O)c1cc2c(cc1Cl)NC(C(=O)NNC(=O)c1ccncc1)=NS2(=O)=O`: -11.9%; for `C=C(C)C1CC=C(C)/C(=N\O)C1` (stereo not given): 15%; for `CCOc1cccc2c1N[S@@](=O)S2`: 7.8%.
Still for that read-out and setting: the same measure for `CC(C)(C)SC(=S)SCC(=O)c1cc2ccccc2o1`: 40.8%.
`COC1(c2ccccc2)OC(=O)C(C)(C)c2ccccc21` (stereo not given): the growth inhibition is 13.9%.
The same measure, in the same setting: the same measure for `O/N=C/c1cc2c(cc1Br)OCO2`: -16.9%; for `COc1cc2ccncc2cc1O`: 9.45%.
Same read-out and setting: the same measure for `Cc1cc(=O)[nH]c2cc(O)c(C(=O)O)cc12`: 1.6%; for `N#Cc1cn(C2OC(CO)C3OC32)c2ncnc(NC(=O)c3ccccc3)c12` (stereo not given): -4%.
On the same count and under the same terms, the same measure for `CCc1ccc(C(C)=O)cc1`: -9.7%.
As for `Nc1c(Br)cc(Br)cc1-c1cc(Br)cc(Br)c1N`, the growth inhibition is 13.4%.
On the same count and under the same terms, the same measure for `Oc1ccc(-c2c3ccccc3c(-c3ccc(OCCBr)cc3)c3ccccc23)cc1`: -11.3%; for `OCC1CCN(CCOCc2ccccc2)C1` (stereo not given): -7.05%.
In the case of `CNC(=S)SSSC(=S)NC`, the growth inhibition was -10.3%.
Same read-out and setting: the same measure for `O=C1c2ccccc2C(=O)N1CNc1cccc(Cl)c1`: 4.6%; for `CCCCCCCCS(=O)(=O)NC`: 16.4%.
Still for that read-out and setting: the same measure for `COC(=O)CCSC(=S)NCc1ccccc1`: -3.45%; for `O=C(NC1CCC(CC2CCC(NC(=O)C34CC5CC(CC(C5)C3)C4)CC2)CC1)C12CC3CC(CC(C3)C1)C2` (stereo not given): -1.85%.
Consider `CCOC(=N)CC(=O)NC(C)c1ccccc1` (stereo not given), for which the growth inhibition is 0.15%.
Same read-out and setting: the same measure for `Nc1nc(C2CCCCC2)cc(=O)[nH]1`: 5.5%.
On the same count and under the same terms, the same measure for `O=C1CNC(=O)N1Nc1ccccc1`: 4%; for `Cc1cc(C)c(F)c(C)c1N`: -22.1%.
Same read-out and setting: the same measure for `COC1OC(COC(=O)c2ccccc2)C(SC(=O)c2ccccc2)C1OC(=O)c1ccccc1` (stereo not given): -1.4%; for `CC1(C)CC(=O)C2=C(C1)NC(SSC1=C(C#N)C(c3ccc(F)cc3)C3=C(CC(C)(C)CC3=O)N1)=C(C#N)C2c1ccc(F)cc1` (stereo not given): -26.2%; for `Oc1cccc(C=NCCN=Cc2cccc(O)c2O)c1O.[Fe]`: 13.2%.
Consider `CC(=O)OCC1OC(Nc2[nH]c(=O)n(C)c(=O)c2C(=O)CCl)C(OC(C)=O)C(OC(C)=O)C1OC(C)=O` (stereo not given), for which the growth inhibition is -3.8%.
Still for that read-out and setting: the same measure for `Nc1cc(=O)n(C2CC(O)C(CO)O2)cn1` (stereo not given): -13.3%.
